# Assay results from PubChem BioAssay (NCATS).
# Results filed as inconclusive are left out. Where a call stands in place of a potency, no number is given. Unmarked numbers belong to inactive results. Calls of active or inactive are those of the source. Calls follow the shape of the dose curve; as a rule, active = well fitted curve in the direction sought with a large enough effect; inconclusive = small, poorly fitted or top-dose-only effect, or another doubt; inactive = no such curve, though single readings can be large; an effect the other way counts as inactive or inconclusive.
# Columns and labels:
# CRL-7250 [1] = assay: Cytotoxic Profiling of Annotated Libraries Using Quantitative High-Throughput Screening (AID 1296008); conditions: Five cell lines viability, CellTiter-Glo ATP luminescence, 48-72 h; max response: hits give low values; also: nearly all actives have a fitted effect of over 60% in size; also: potency is read from the fitted curve at half-maximal effect
# Summary of the method: (§1)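 Cytotoxicity was measured as CellTiter-Glo ATP luminescence, read after 10 min at room temperature. Compound treatment of the cells lasted 48 or 72 hr at 37 degrees Celsius in a qHTS format.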
# HaCat [2] = assay: as above; conditions: Five cell lines viability, CellTiter-Glo ATP luminescence, 48-72 h; max response: hits give low values
# Summary of the method: as §1
# KB-3-1 = assay: as above; conditions: Five cell lines viability, CellTiter-Glo ATP luminescence, 48-72 h; max response: hits give low values
# Summary of the method: as §1
# MCC-13 = assay: qHTS assay to identify novel small-molecules to repurpose for Merkel cell carcinoma treatment (AID 1296009); conditions: MCC and control cell lines, CellTiter-Glo viability, 72 h; series mostly up to 46 µM; also: nearly all actives have a fitted effect of over 60% in size; also: potency is read from the fitted curve at half-maximal effect
# Summary of the method: (§2)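 Cell viability measured by CellTiter-Glo following 72 hr compound treatment at 37 degree celsius, with NPC and MIPE libraries tested in 8- and 11-point concentration series.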
# MCC-26 = assay: as above; conditions: MCC and control cell lines, CellTiter-Glo viability, 72 h; series mostly up to 46 µM
# Summary of the method: as §2
# UISO = assay: as above; conditions: MCC and control cell lines, CellTiter-Glo viability, 72 h; series mostly up to 46 µM
# Summary of the method: as §2
# CAOV3 = assay: Primary qHTS to identify gynecologic anti-cancer compounds using libraries of approved drugs and bioactive compounds (AID 1345084); conditions: Gynecologic cancer cell panel viability, ATPlite luminescence, 48 h; series mostly up to 57.5 µM; also: nearly all actives have a fitted effect of over 55% in size; also: potency is read from the fitted curve at half-maximal effect
# Summary of the method: (§3)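 Cells, 1,000 per well, were allowed to settle for 16 h at 37 C before compound addition. Five concentrations were tested for 48 h, and viability was read by ATPlite luminescence after 15 min at room temperature.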
# NIH3T3 [3] = assay: Cytotoxic Profiling of Annotated Libraries Using Quantitative High-Throughput Screening (AID 1296008); conditions: Five cell lines viability, CellTiter-Glo ATP luminescence, 48-72 h; max response: hits give low values; also: nearly all actives have a fitted effect of over 60% in size; also: potency is read from the fitted curve at half-maximal effect
# Summary of the method: as §1
# MKL-1 = assay: qHTS assay to identify novel small-molecules to repurpose for Merkel cell carcinoma treatment (AID 1296009); conditions: MCC and control cell lines, CellTiter-Glo viability, 72 h; series mostly up to 46 µM; also: nearly all actives have a fitted effect of over 60% in size; also: potency is read from the fitted curve at half-maximal effect
# Summary of the method: as §2
# MKL-2 = assay: as above; conditions: MCC and control cell lines, CellTiter-Glo viability, 72 h; series mostly up to 46 µM
# Summary of the method: as §2
# C33A = assay: Primary qHTS to identify gynecologic anti-cancer compounds using libraries of approved drugs and bioactive compounds (AID 1345084); conditions: Gynecologic cancer cell panel viability, ATPlite luminescence, 48 h; series mostly up to 57.5 µM; also: nearly all actives have a fitted effect of over 55% in size; also: potency is read from the fitted curve at half-maximal effect
# Summary of the method: as §3
# TAB113 = assay: qHTS profiling for inhibitors of Plasmodium falciparum proliferation (AID 504749); also: nearly all actives have a fitted effect of over 60% in size; conditions: P. falciparum in erythrocytes, SYBR Green DNA, 72 h; series mostly up to 28.7 µM
# Summary of the method: (§4)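 In a 72 h erythrocytic culture (37 C, humidified, 5% CO2) at 2.5% hematocrit and 0.3% starting parasitemia, compounds were tested; SYBR Green I in detergent lysis buffer stained parasite DNA overnight.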
# TAB165 = assay: as above; conditions: P. falciparum in erythrocytes, SYBR Green DNA, 72 h; series mostly up to 28.7 µM
# Summary of the method: as §4
# W2 = assay: as above; conditions: P. falciparum in erythrocytes, SYBR Green DNA, 72 h; series mostly up to 28.7 µM
# Summary of the method: as §4
# WaGa = assay: qHTS assay to identify novel small-molecules to repurpose for Merkel cell carcinoma treatment (AID 1296009); conditions: MCC and control cell lines, CellTiter-Glo viability, 72 h; series mostly up to 46 µM; also: nearly all actives have a fitted effect of over 60% in size; also: potency is read from the fitted curve at half-maximal effect
# Summary of the method: as §2
# CRL-7250 [4] = assay: as above; conditions: MCC and control cell lines, CellTiter-Glo viability, 72 h; at 44.8 µM (top of the series) unless noted
# Summary of the method: as §2
# HEK293 = assay: Cytotoxic Profiling of Annotated Libraries Using Quantitative High-Throughput Screening (AID 1296008); conditions: Five cell lines viability, CellTiter-Glo ATP luminescence, 48-72 h; max response: hits give low values; also: nearly all actives have a fitted effect of over 60% in size; also: potency is read from the fitted curve at half-maximal effect
# Summary of the method: as §1
# HACAT [5] = assay: qHTS assay to identify novel small-molecules to repurpose for Merkel cell carcinoma treatment (AID 1296009); conditions: MCC and control cell lines, CellTiter-Glo viability, 72 h; at 44.8 µM (top of the series) unless noted; also: nearly all actives have a fitted effect of over 60% in size; also: potency is read from the fitted curve at half-maximal effect
# Summary of the method: as §2
# NIH3T3 [6] = assay: as above; conditions: MCC and control cell lines, CellTiter-Glo viability, 72 h; at 44.8 µM (top of the series) unless noted
# Summary of the method: as §2
# HEK293T = assay: as above; conditions: MCC and control cell lines, CellTiter-Glo viability, 72 h; at 44.8 µM (top of the series) unless noted
# Summary of the method: as §2
compound,measurement,setting,value
Nc1ccc(Cl)cc1N,max response,CRL-7250 [1],-5.38%
same,max response,HaCat [2],-38.9%
same,max response,KB-3-1,-2.75%
same,Potency,MCC-13,inactive
same,Potency,MCC-26,inactive
same,Potency,UISO,inactive
same,Potency,CAOV3,inactive
CC1(C)CC/C(=C/c2ccc(Cl)cc2)C1(O)Cn1cncn1 (stereo not given),max response,CRL-7250 [1],-5.73%
same,max response,KB-3-1,-19.8%
same,max response,NIH3T3 [3],-11.7%
same,Potency,MCC-13,inactive
same,Potency,MCC-26,inactive
same,Potency,MKL-1,inactive
same,Potency,MKL-2,inactive
same,Potency,UISO,inactive
same,Potency,C33A,inactive
C#CC1(O)CCC2C3CCC4=CC(=O)CCC4(C)C3CCC21C (stereo not given),Potency,TAB113,inactive
same,Potency,TAB165,inactive
same,Potency,W2,inactive
same,max response,CRL-7250 [1],-20.8%
same,max response,HaCat [2],-0.0987%
same,max response,KB-3-1,-11.2%
same,max response,NIH3T3 [3],0.477%
same,Potency,MCC-13,inactive
same,Potency,MKL-1,inactive
same,Potency,MKL-2,inactive
same,Potency,UISO,inactive
same,Potency,WaGa,inactive
CCCN1CCO[C@@H]2c3cc(O)ccc3OC[C@@H]21,max response,CRL-7250 [1],-5.49%
same,outcome,KB-3-1,inactive
same,Potency,MCC-13,inactive
same,Potency,MCC-26,inactive
same,Potency,MKL-1,inactive
same,Potency,UISO,inactive
C=C[C@@H]1CN2CCC1C[C@H]2[C@H](O)c1ccnc2ccccc12 (stereo not given in full),outcome,CRL-7250 [1],inactive
same,max response,NIH3T3 [3],-22.5%
same,outcome,CRL-7250 [4],inactive
same,Potency,MCC-13,inactive
same,Potency,MKL-1,inactive
same,Potency,MKL-2,inactive
same,Potency,UISO,inactive
same,Potency,WaGa,inactive
CCCCCC[C@H]1C(=O)O[C@H](C)[C@H](NC(=O)c2cccc(NC=O)c2O)C(=O)O[C@@H](C)[C@@H]1OC(=O)CC(C)C,Potency,CRL-7250 [1],1.48 µM (active)
same,max response,HaCat [2],-16%
same,Potency,MKL-2,4.69 µM (active)
CC=C(C)C(=O)N[C@@H](c1ccccc1)[C@@H](O)C(=O)O[C@H]1C[C@@]2(O)[C@@H](OC(=O)c3ccccc3)[C@@H]3[C@]4(OC(C)=O)CO[C@@H]4C[C@H](O)[C@@]3(C)C(=O)[C@H](OC(C)=O)C(=C1C)C2(C)C,max response,HEK293,-78.1%
same,Potency,KB-3-1,0.001 µM (active)
same,Potency,MKL-1,inactive
same,Potency,MKL-2,inactive
CC(=O)O[C@@]12CO[C@H]1C[C@H](O)[C@@]1(C)C(=O)[C@H](O)C3=C(C)[C@@H](O)C[C@@](O)([C@@H](OC(=O)c4ccccc4)[C@@H]21)C3(C)C,Potency,HEK293,2.96 µM (active)
same,Potency,KB-3-1,3.32 µM (active)
same,Potency,NIH3T3 [3],14.8 µM (active)
same,Potency,MKL-2,inactive
same,Potency,UISO,4.18 µM (active)
CC1(N2CCC(n3c([C@@H]4CCCNC4)nc4ccccc43)CC2)CCCCCCC1,Potency,CRL-7250 [1],14.8 µM (active)
same,max response,HaCat [2],-28.8%
same,Potency,MCC-13,inactive
same,Potency,MCC-26,inactive
same,Potency,MKL-1,23.5 µM (active)
same,Potency,MKL-2,13.2 µM (active)
same,Potency,CAOV3,8.91 µM (active)
COCC1(CO)C(=O)C2CCN1CC2 (stereo not given),max response,CRL-7250 [1],-4.01%
same,outcome,HaCat [2],inactive
same,max response,KB-3-1,3.43%
same,outcome,HACAT [5],inactive
same,Potency,MCC-13,inactive
same,Potency,MCC-26,inactive
same,Potency,MKL-1,2.09 µM (active)
same,Potency,WaGa,1.32 µM (active)
CCCCOC(=O)c1ccccc1C(=O)OCc1ccccc1,max response,CRL-7250 [1],-23.3%
same,max response,KB-3-1,-13.6%
same,max response,NIH3T3 [3],-6.85%
same,Potency,MCC-13,inactive
same,Potency,MKL-1,inactive
same,Potency,MKL-2,inactive
same,Potency,UISO,inactive
same,Potency,WaGa,inactive
same,Potency,C33A,inactive
O=C(Nc1ccccc1-c1ccc(Cl)cc1)c1cccnc1Cl,max response,CRL-7250 [1],-3.67%
same,max response,KB-3-1,-17.8%
same,outcome,NIH3T3 [3],inactive
same,Potency,MCC-13,inactive
same,Potency,MCC-26,inactive
same,Potency,MKL-1,inactive
same,Potency,MKL-2,inactive
same,outcome,NIH3T3 [6],inactive [at 92 µM]
same,Potency,UISO,inactive
same,Potency,C33A,inactive
same,Potency,CAOV3,inactive
C[C@]12COC(=O)C[C@@H]1CC[C@@H]1[C@H]2CC[C@@]2(C)[C@H]1CC[C@]2(C)O,outcome,HaCat [2],inactive
same,max response,KB-3-1,0.496%
same,max response,NIH3T3 [3],-1.39%
same,outcome,HACAT [5],inactive
same,Potency,MCC-13,inactive
same,Potency,MKL-1,inactive
same,Potency,MKL-2,inactive
same,Potency,UISO,inactive
same,Potency,WaGa,inactive
CC1=C(C(=O)O)N2C(=O)[C@@H](N)[C@H]2SC1,outcome,CRL-7250 [1],inactive
same,max response,HaCat [2],3.51%
same,outcome,NIH3T3 [3],inactive
same,outcome,CRL-7250 [4],inactive [at 17.4 µM]
same,outcome,HEK293T,inactive [at 17.4 µM]
same,Potency,MCC-13,inactive
same,Potency,MKL-1,inactive
same,Potency,MKL-2,inactive
same,outcome,NIH3T3 [6],inactive [at 17.4 µM]
same,Potency,UISO,inactive
same,Potency,WaGa,inactive
same,Potency,C33A,inactive
